Results from PMC4081100, “A DNA-binding-site landscape and regulatory network analysis for NAC transcription factors in Arabidopsis thaliana”.

Tests used:
Assay in all cases: universal protein binding microarray (PBM); transcription factors of Arabidopsis thaliana; high values mean tight binding
GST-ANAC092(1-176) = molecular target: T1, GST-ANAC092(1-176) (Arabidopsis thaliana, UniProt Q9FKA0 1-176); settings: protein: recombinant; tags: GST; chain copies: 2; dsDNA, one strand shown
T1 sequence: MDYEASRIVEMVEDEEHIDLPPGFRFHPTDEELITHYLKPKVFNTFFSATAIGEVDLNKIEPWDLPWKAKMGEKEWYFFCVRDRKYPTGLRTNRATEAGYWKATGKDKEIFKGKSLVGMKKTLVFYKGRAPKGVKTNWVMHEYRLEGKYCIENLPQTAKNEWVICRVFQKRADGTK
Summary of the method: (§1)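 GST-tagged NAC-domain, full-length or DNA-binding-domain proteins were induced in cells, with zinc acetate added for zinc-finger proteins. They were purified on glutathione–Sepharose 4B and quantified by A280 or anti-GST western blot. Each was applied at 200 to 500 nM final, in duplicate, to custom all-10-mer Agilent 4 × 180K arrays made double-stranded by primer extension, with gapped and ungapped 8-mers scored. Binding is the normalised enrichment score (E-score).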

GST-NTL6(1-168) = GST-NTL6(1-168) (Arabidopsis thaliana, UniProt Q9SCK6 1-168); settings: protein: recombinant; tags: GST; chain copies: 2; dsDNA, one strand shown
Chain of GST-NTL6(1-168) (Q9SCK6 1-168): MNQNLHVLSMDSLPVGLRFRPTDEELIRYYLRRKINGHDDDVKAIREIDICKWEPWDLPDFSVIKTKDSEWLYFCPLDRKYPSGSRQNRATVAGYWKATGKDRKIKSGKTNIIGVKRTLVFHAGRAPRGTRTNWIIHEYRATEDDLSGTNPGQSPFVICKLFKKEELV
Summary of the method: as §1

GST-ANAC019 NAC domain = molecular target: T2, GST-ANAC019 NAC domain (Arabidopsis thaliana, UniProt Q9C932 14-162); settings: protein: recombinant; tags: GST; chain copies: 2; dsDNA, one strand shown
T2 sequence: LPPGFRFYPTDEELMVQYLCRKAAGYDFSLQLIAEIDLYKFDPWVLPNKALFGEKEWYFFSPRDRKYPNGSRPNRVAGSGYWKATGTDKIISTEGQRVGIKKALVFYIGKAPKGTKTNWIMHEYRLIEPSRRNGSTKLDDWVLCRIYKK
Summary of the method: as §1

GST-ANAC055(1-171) = molecular target: T3, GST-ANAC055(1-171) (Arabidopsis thaliana, UniProt Q9LDY8 1-171); settings: protein: recombinant; tags: GST; chain copies: 2; dsDNA, one strand shown
T3 sequence: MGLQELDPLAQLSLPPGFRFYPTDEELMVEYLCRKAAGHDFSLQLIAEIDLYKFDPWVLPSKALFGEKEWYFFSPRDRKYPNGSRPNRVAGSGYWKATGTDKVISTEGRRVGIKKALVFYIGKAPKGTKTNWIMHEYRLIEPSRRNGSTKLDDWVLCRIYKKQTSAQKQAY
Summary of the method: as §1

GST-ATAF1 NAC domain = molecular target: T4, GST-ATAF1 NAC domain (Arabidopsis thaliana, UniProt Q39013 7-158); settings: protein: recombinant; tags: GST; chain copies: 2; dsDNA, one strand shown
T4 sequence: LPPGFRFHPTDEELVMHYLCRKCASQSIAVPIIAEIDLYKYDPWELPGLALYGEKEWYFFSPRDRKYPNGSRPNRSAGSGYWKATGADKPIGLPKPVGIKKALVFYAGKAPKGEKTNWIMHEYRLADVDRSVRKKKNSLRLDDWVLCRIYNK
Summary of the method: as §1

[1] = molecular target: T5, GST-ANAC092(1-285) full length (Arabidopsis thaliana, UniProt Q9FKA0 1-285); settings: protein: recombinant; tags: GST; chain copies: 2; dsDNA, one strand shown
T5 sequence: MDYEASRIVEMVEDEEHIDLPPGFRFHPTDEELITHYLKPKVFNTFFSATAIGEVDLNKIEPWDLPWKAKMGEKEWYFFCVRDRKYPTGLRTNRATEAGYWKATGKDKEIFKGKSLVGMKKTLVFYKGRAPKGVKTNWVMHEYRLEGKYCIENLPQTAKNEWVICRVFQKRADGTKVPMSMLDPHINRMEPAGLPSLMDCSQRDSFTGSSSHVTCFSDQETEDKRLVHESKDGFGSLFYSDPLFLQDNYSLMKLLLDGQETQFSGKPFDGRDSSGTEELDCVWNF
Summary of the method: as §1

GST-NAP(1-166) = molecular target: T6, GST-NAP(1-166) (Arabidopsis thaliana, UniProt O49255 1-166); settings: protein: recombinant; tags: GST; chain copies: 2; dsDNA, one strand shown
T6 sequence: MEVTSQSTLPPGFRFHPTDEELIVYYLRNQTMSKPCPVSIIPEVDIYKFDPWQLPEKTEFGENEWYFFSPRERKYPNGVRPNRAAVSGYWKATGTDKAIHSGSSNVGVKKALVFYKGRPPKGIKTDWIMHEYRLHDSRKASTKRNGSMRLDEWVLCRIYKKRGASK
Summary of the method: as §1

GST-NST2(1-184) = molecular target: T7, GST-NST2(1-184) (Arabidopsis thaliana, UniProt Q9M274 1-184); settings: protein: recombinant; tags: GST; chain copies: 2; dsDNA, one strand shown
T7 sequence: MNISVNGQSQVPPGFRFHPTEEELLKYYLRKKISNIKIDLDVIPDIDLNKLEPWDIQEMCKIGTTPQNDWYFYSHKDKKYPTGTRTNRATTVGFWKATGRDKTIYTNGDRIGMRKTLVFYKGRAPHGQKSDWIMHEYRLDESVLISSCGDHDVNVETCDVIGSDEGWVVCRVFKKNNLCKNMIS
Summary of the method: as §1

GST-SND1(1-203) = molecular target: T8, GST-SND1(1-203) (Arabidopsis thaliana, UniProt Q9LPI7 1-203); settings: protein: recombinant; tags: GST; chain copies: 2; dsDNA, one strand shown
T8 sequence: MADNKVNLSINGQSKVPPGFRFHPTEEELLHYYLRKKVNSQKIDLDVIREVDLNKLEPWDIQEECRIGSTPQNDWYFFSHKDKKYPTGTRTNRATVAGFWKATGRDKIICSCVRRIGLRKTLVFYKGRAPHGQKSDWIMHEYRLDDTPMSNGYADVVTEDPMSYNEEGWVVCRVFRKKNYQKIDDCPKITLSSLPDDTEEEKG
Summary of the method: as §1

GST-VND3 NAC domain = molecular target: T9, GST-VND3 NAC domain (Arabidopsis thaliana, UniProt Q9FH59 12-162); settings: protein: recombinant; tags: GST; chain copies: 2; dsDNA, one strand shown
T9 sequence: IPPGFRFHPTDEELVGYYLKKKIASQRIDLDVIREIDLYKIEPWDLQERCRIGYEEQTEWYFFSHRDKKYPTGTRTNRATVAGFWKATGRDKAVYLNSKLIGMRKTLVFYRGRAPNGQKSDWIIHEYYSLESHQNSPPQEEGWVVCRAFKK
Summary of the method: as §1

GST-WRKY1(266-371) = GST-WRKY1(266-371) (Arabidopsis thaliana, UniProt Q9SI37 266-371); settings: protein: recombinant; tags: GST; dsDNA, one strand shown
Chain of GST-WRKY1(266-371) (Q9SI37 266-371): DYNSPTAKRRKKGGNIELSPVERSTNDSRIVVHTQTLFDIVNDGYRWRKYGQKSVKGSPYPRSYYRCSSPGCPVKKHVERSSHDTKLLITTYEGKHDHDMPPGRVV
Summary of the method: as §1

GST-NTL8 NAC domain = molecular target: T10, GST-NTL8 NAC domain (Arabidopsis thaliana, UniProt Q9XIN7 14-156); settings: protein: recombinant; tags: GST; chain copies: 2; dsDNA, one strand shown
T10 sequence: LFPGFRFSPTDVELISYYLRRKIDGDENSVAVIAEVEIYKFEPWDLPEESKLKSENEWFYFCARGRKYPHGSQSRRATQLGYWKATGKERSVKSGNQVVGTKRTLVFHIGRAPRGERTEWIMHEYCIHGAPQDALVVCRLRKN
Summary of the method: as §1

GST-VND7 NAC domain = molecular target: T11, GST-VND7 NAC domain (Arabidopsis thaliana, UniProt Q9C8W9 9-158); settings: protein: recombinant; tags: GST; chain copies: 2; dsDNA, one strand shown
T11 sequence: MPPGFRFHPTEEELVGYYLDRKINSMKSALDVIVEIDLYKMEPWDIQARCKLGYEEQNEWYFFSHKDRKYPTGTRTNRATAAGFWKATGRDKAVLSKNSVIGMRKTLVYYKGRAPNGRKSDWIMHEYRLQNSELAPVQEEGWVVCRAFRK
Summary of the method: as §1

Sequence | binding signal (GST-ANAC092(1-176)) [E-score] | binding signal (GST-NTL6(1-168)) [E-score] | binding signal (GST-ANAC019 NAC domain) [E-score] | binding signal (GST-ANAC055(1-171)) [E-score] | binding signal (GST-ATAF1 NAC domain) [E-score] | binding signal [1] [E-score] | binding signal (GST-NAP(1-166)) [E-score] | binding signal (GST-NST2(1-184)) [E-score] | binding signal (GST-SND1(1-203)) [E-score] | binding signal (GST-VND3 NAC domain) [E-score] | binding signal (GST-WRKY1(266-371)) [E-score] | binding signal (GST-NTL8 NAC domain) [E-score] | binding signal (GST-VND7 NAC domain) [E-score]
CGTCAACA | 0.149 | 0.0991 | 0.0912 | 0.135 | 0.156 | 0.196 | 0.116 | 0.111 | 0.181 | 0.0753 | 0.435 |  | 
AGTTGACG | 0.0881 |  | 0.0919 | 0.0862 | 0.213 |  | 0.0554 | 0.107 | 0.198 | 0.0565 | 0.43 |  | 
GGTCAAAA | 0.0966 | 0.101 |  | 0.0727 |  |  |  |  | 0.123 | 0.0741 | 0.478 | 0.116 | 
AATTACGC | 0.17 |  |  | 0.155 | 0.18 | 0.243 | 0.144 | 0.199 | 0.428 | 0.119 |  |  | 0.13
CAGTCAAC | 0.0753 |  |  |  | 0.084 |  |  |  | 0.0832 | 0.0605 | 0.491 |  | 
TTGACCAA | 0.232 |  | 0.063 | 0.0923 | 0.066 | 0.226 |  |  | 0.0845 | 0.0958 | 0.491 |  | 
CACGCTAC | 0.46 |  | 0.167 | 0.0982 | 0.167 | 0.476 |  | 0.298 | 0.441 | 0.0671 |  |  | 0.135
AAGGTCAA | 0.138 | 0.252 |  | 0.106 | 0.146 | 0.0845 |  | 0.0822 | 0.144 | 0.101 | 0.484 | 0.0854 | 
ACAAGTTA | 0.362 |  |  | 0.106 | 0.162 | 0.41 |  | 0.194 | 0.216 | 0.152 |  |  | 0.146
TTAAGGAA | 0.11 | 0.48 |  | 0.0521 | 0.0827 | 0.131 |  | 0.139 | 0.39 | 0.24 | 0.0668 | 0.293 | 
AGCACGCA | 0.435 |  | 0.333 | 0.281 | 0.31 | 0.453 | 0.282 | 0.222 | 0.343 | 0.301 |  | 0.0609 | 0.216
AGTCAAAC |  | 0.0896 | 0.0687 | 0.103 | 0.109 |  | 0.0582 | 0.0701 | 0.126 | 0.103 | 0.491 | 0.07 | 
CAAAAGTC | 0.0755 | 0.0864 |  | 0.138 | 0.222 | 0.112 |  | 0.252 | 0.133 | 0.141 | 0.432 |  | 
GCACGCTA | 0.445 |  | 0.207 | 0.117 |  | 0.474 |  | 0.173 | 0.409 | 0.111 |  |  | 0.0845
CACGTTAG | 0.387 |  |  | 0.0916 | 0.13 | 0.412 | 0.0974 | 0.117 | 0.237 | 0.164 |  |  | 0.0853
